# Test results from PubChem BioAssay AID686979 (National Center for Advancing Translational Sciences (NCATS), 2013).
# Hit rate of the full screen: of about 420,000 compounds, about 50,000 (12%) were called active. Not shown: some 26% with an inconclusive outcome. Calls come from the whole dose curve; as a rule, active = well fitted inhibition curve with a large enough effect; inconclusive = small, poorly fitted or top-dose-only effect; inactive = flat fitted curve, though single readings scatter. This excerpt belongs to a sample that is enriched for actives. Where a SMILES comes first, the peptide text is derived from it. Bridges are numbered along the chain shown (N, C = ends). [ ]: non-standard residue; d: D form. The star is where a group is joined. X4 = CC[C@H](C)CCCCC(=O)*; Dab = NCC[C@H](N)C(=O)O
# Test: qHTS for Inhibitors of human tyrosyl-DNA phosphodiesterase 1 (TDP1): qHTS in cells in presence of CPT; note: nearly all actives have a fitted effect of over 55% in size
# Settings: chicken DT40 Tdp1-/-;hTDP1 cells + 20 nM CPT, ATP luminescence, 48 h; series mostly up to 46.2 µM; activity change, negative = growth inhibition: at the top concentration
# How it was run: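 Chicken DT40 Tdp1-/- cells stably complemented with human TDP1 were seeded at 400 cells/well in medium containing 20 nM camptothecin, exposed to pin-transferred compounds, and grown at 37 °C for at least 48 hr. Viability was read as ATP luminescence.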
# % is set by controls: 0 for no effect and ±100 for the full control effect; potency is the fitted concentration of half-maximal effect.
SMILES,"activity change, negative = growth inhibition",Potency
COc1ccc(NC(=O)CN(C)C(=O)c2n[nH]c3ccccc23)cc1,-7.97% (inactive),
C=C1C(=C/C=C2\CCC[C@]3(C)[C@@H]([C@H](C)CCCC(C)(C)O)CC[C@@H]23)C[C@@H](O)C[C@@H]1O,,9.44 µM (active)
C[C@H](CO)N1C[C@H](C)[C@@H](CN(C)C(=O)Nc2ccc3c(c2)OCO3)Oc2c(cccc2N(C)C)C1=O,-18.9% (inactive),
CCOc1ccc(C(=O)NC(=S)Nc2ccc(NC(=O)C(C)C)cc2)cc1[N+](=O)[O-],-16.5% (inactive),
Cc1ccc(NC(=O)c2sccc2C)cc1[N+](=O)[O-],5.4% (inactive),
CCS(=O)(=O)Nc1ccc(C(=O)NCCSc2ccccc2)cc1,-13.8% (inactive),
Nc1nnnn1/N=C/c1cc([N+](=O)[O-])ccc1O,-1.04% (inactive),
CCC(=O)N1CCc2cc(S(=O)(=O)NC(C(=O)NCCc3ccc(C)cc3)C(C)C)ccc21 (stereo not drawn),4.77% (inactive),
CO/N=C/c1cn(-c2ccc(Cl)cc2)nn1,-1.57% (inactive),
CC(C)(C)C(=O)NC1CC2CCCC(C1)N2C(=O)Nc1ccccc1F (stereo not drawn),3.31% (inactive),
CCc1nn(CCCC(=O)NCc2ccccc2OC)c(=O)c2cc3occc3n12,-20.1% (inactive),
COc1cc2nc(C#Cc3nc4cc(OC)c(OC)cc4[nH]3)[nH]c2cc1OC,6.18% (inactive),
CCCCn1c(N)c(N(CCC(C)C)C(=O)CC2OC(=O)c3ccccc32)c(=O)[nH]c1=O (stereo not drawn),-12.2% (inactive),
CN(NC(=O)c1ccccc1)c1nc2ccccc2nc1C(F)(F)F,,8.2 µM (active)
COc1cc(/C=N/n2c(C)n[nH]c2=S)ccc1OCc1ccccc1,-11.3% (inactive),
CCCCN1C(=O)c2ccc(C(=O)Nc3ccc(S(=O)(=O)N(C)C)cc3)cc2C1=O,-24.7% (inactive),
COC(=O)Cc1c(O)ccn(Cc2cccc(C(F)(F)F)c2)c1=O,19.8% (inactive),
CCNC(=O)Cn1nc(C)n2c(cc3c(OC)cccc32)c1=O,7.15% (inactive),
COc1cccc(NC(=O)C(Sc2nc3ccccc3c(=O)n2CC(C)C)c2ccccc2)c1 (stereo not drawn),-22.3% (inactive),
Cc1ccc(NC(=O)Cn2nnc(C(=O)NCc3ccco3)c2N)c(C)c1,-3.92% (inactive),
Cc1cc(NS(=O)(=O)c2ccc(NC(=O)c3ccccc3C)cc2)nc(C)n1,-10.1% (inactive),
CC(=O)Nc1cccc(Nc2nc(-c3cccs3)nc3ccccc23)c1,,16.4 µM (active)
COc1ccccc1CNC(=O)CCCn1c(=O)c2ccccc2n(CC(=O)NC2CCCC2)c1=O,-22.2% (inactive),
CN(CCc1ccccc1)C(=O)c1cccc(NC(=O)Cc2cccc(NC(=O)C3CCCN(C(=O)C4CCC4)C3)c2)c1 (stereo not drawn),,18.4 µM (active)

SMILES,"activity change, negative = growth inhibition",Potency
CCOc1ccc(C(C(=O)NCCOC)N(CCOC)C(=O)CCC(=O)Nc2ccccn2)cc1 (stereo not drawn),-15.2% (inactive),
COC(=O)c1cc(-c2cccs2)nc2ccccc12,1.15% (inactive),
CCOC(=O)c1c(NC(=O)NC(C)(C)C)sc2c1CCN(C)C2,12.6% (inactive),
Cc1cccn2c(=O)c(/C=C(\C#N)S(=O)(=O)c3ccc(Cl)cc3)c(N3CCC(C(N)=O)CC3)nc12,0.471% (inactive),
Cn1c(=O)c2c(nc(Oc3ccc(C#N)cc3)n2Cc2ccc(Cl)cc2Cl)n(C)c1=O,-12.4% (inactive),
O=C(NC1CCN(C(=S)Nc2ccc(Cl)cc2)CC1)C1CCCCC1,-0.741% (inactive),
Cc1cc2c(cc3c(SCc4nc(-c5ccccc5)oc4C)nnc(C)n32)o1,,16.4 µM (active)
Cc1cccc(C)c1NC(=O)c1ccc(CN2CCc3ccccc3C2)cc1,,20.6 µM (active)
CC1CCN(C(=O)CSc2nnc(-c3ccco3)n2N)CC1,1.45% (inactive),
CC(CCn1cccn1)NC(=O)CCc1nnc(CCc2ccccc2)o1 (stereo not drawn),15.6% (inactive),
CCOC(=O)C1CCN(c2ccc(C(=O)O)cc2[N+](=O)[O-])CC1,6.98% (inactive),
CN(C(=O)c1cccc(OC2CCN(S(=O)(=O)N(C)C)CC2)c1)C1CCOC1 (stereo not drawn),0.425% (inactive),
CC[C@H](C)CCCCC(=O)N[C@@H](CCN)C(=O)N[C@H](C(=O)N[C@@H](CCN)C(=O)N[C@H]1CCNC(=O)[C@H]([C@@H](C)O)NC(=O)[C@H](CCN)NC(=O)[C@H](CCN)NC(=O)[C@H](CC(C)C)NC(=O)[C@@H](CC(C)C)NC(=O)[C@H](CCN)NC1=O)[C@@H](C)O (X4-[Dab]T[Dab][Dab][Dab][dL]L[Dab][Dab]T; lactam 4-C),7.64% (inactive),
CC(=O)Nc1cccc(-c2nc3ccccc3s2)c1C,1.91% (inactive),
CC(CN1CCOCC1)OC(=O)c1ccc(Cl)cc1Cl (stereo not drawn),5.64% (inactive),
Cc1cc(C)cc(NC(=O)N(C)Cc2ccccc2)c1,-0.4% (inactive),
COCCNC(=S)N(CCc1c(C)[nH]c2ccc(C)cc12)Cc1cccnc1,-23.2% (inactive),
CC(=O)Oc1c2c(c3c(c1CC=C(C)C)O[C@@]14C(=CC5CC1C(C)(C)OC4(C/C=C(\C)C(=O)O)C5=O)C3=O)OC(C)(CCC=C(C)C)C=C2 (stereo partly drawn),,2.91 µM (active)
O=C(CN1C(=O)C2C3CCC(C3)C2C1=O)Oc1ccc2ccccc2c1 (stereo not drawn),1.24% (inactive),
Nc1ccc(/C=C/c2ccnc3ccccc23)c([N+](=O)[O-])c1,,11.2 µM (active)
Cc1cccc(-n2c(C)cc(/C=N/NC(N)=S)c2C)c1,,10.3 µM (active)
COc1ccccc1Cc1c(-c2ccc(Cl)cc2)nc2c3ccccc3ccn12,,25.9 µM (active)
CCOc1ccc(S(=O)(=O)NCCCn2ccnc2)cc1NC(C)=O,4.07% (inactive),
Cc1nnc(SCC(=O)NCCOc2ccc(Cl)cc2)n1-c1ccccc1,5.23% (inactive),
